Results filed as inconclusive are left out. Activity calls are given as the source filed them. Rule for the calls: active = hit-call score of the fitted dose curve at least 0.9, where 1 is the maximum; inconclusive = response in the unintended direction; inactive = score below 0.9.

PGR (gene 5241), sequence (P06401 whole entry, looked up): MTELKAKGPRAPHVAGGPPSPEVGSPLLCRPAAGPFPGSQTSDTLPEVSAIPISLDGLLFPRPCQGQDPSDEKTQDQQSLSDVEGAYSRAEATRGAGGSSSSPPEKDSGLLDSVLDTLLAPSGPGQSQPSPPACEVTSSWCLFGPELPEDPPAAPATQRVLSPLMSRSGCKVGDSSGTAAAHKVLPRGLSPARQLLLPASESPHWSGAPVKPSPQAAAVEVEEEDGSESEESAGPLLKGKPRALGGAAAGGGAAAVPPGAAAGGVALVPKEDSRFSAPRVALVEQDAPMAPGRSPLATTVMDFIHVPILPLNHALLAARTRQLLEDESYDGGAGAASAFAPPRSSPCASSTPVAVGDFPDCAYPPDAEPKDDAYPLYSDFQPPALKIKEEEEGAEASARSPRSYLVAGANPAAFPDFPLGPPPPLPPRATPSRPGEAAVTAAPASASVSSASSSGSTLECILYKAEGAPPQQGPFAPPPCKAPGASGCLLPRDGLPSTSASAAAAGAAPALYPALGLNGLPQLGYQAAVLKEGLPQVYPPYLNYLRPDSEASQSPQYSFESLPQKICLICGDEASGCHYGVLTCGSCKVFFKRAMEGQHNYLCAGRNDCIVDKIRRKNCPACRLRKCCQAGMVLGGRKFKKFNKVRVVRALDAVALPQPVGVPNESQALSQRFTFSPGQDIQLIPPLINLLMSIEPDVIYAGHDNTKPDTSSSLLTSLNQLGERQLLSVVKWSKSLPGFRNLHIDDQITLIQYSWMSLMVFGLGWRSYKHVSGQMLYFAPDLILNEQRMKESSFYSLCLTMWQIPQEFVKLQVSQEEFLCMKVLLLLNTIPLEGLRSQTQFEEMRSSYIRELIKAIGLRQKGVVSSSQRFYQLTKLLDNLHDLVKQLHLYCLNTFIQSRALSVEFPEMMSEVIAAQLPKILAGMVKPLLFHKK

The test concerns the target PGR (gene 5241) (UniProt P06401). Briefly: NVS_NR_hPR: NovaScreen (NVS) Nuclear Receptor Binding Assay for human Progestron Receptor (PR) (AID 2283360).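 Note: active means loss of bound radioligand signal versus DMSO baseline.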 Here is the method: NVS_NR_hPR is a biochemical, single-readout assay that uses extracted gene-proteins from T47D in a cell-free assay. Measurements were taken 18 hours after chemical dosing in a 96-well plate.NVS_NR_hPR is one of one assay component(s) measured or calculated from the NVS_NR_hPR assay. It is designed to make measurements of radioligand binding, a form of binding reporter, as detected with scintillation counting signals by Lysate-based radiodetection technology.Data from the assay component NVS_NR_hPR was analyzed into 1 assay endpoint. This assay endpoint, NVS_NR_hPR, was analyzed in the positive analysis fitting direction relative to DMSO as the negative control and baseline of activity. Using a type of binding reporter, loss-of-signal activity can be used to understand changes in the binding as they relate to the gene PGR. Furthermore, this assay endpoint can be referred to as a primary readout, because the performed assay has only produced 1 assay endpoint. To generalize the intended target to other relatable targets, this assay endpoint is annotated to the nuclear receptor intended target family, where the subfamily is steroidal.
Binding assays used specific radioligands (tritiated, iodinated) with non-radioactive competitive displacement ligands in agonist or antagonist protocols (as indicated) and various reference compounds and inhibitors to titrate specific binding to receptors and transporters. Most enzyme assays (CYPs, kinases, phosphatases, proteases, HDACs) used recombinant protein and specific substrates (fluorescence mostly, some colorimetric and radioactive) and inhibitors, followed by a biochemical separation of substrate and product. All assays for the biochemical HTS were initially run in duplicate at a single concentration (10 uM for CYP450 assays and 25 uM for all others). […] Each assay was run with positive and negative controls, and concurrent controls on every plate. The follow-up (secondary) screen tested active chemical-pairs in concentration series, as well as a few additional assays not tested in the primary screen, some selected negative inactives, and several cases re-run in the concentration series for confirmatory purposes.
Regarding `CN=C=S`, the outcome was inactive. In the case of `N#Cc1c(Cl)cccc1Cl`, the compound was called inactive. As for `COP(=S)(OC)Oc1ccc([N+](=O)[O-])c(C)c1`, the AC50 is 4.97 µM (active). As for `CCN(CC)c1nc(C)cc(OP(=S)(OC)OC)n1`, the call was inactive. Regarding `Cc1c(COC(=O)[C@@H]2[C@H](/C=C(\Cl)C(F)(F)F)C2(C)C)cccc1-c1ccccc1`, the call was inactive. With `CCOC(=O)C(C)OC(=O)c1cc(Oc2ccc(C(F)(F)F)cc2Cl)ccc1[N+](=O)[O-]` (configuration not stated), the outcome was inactive.

In the case of `CC(C)Oc1cccc(NC(=O)c2ccccc2C(F)(F)F)c1`, the compound was called inactive. Take `CC(C)=CC1C(C(=O)OCc2coc(Cc3ccccc3)c2)C1(C)C` (configuration not stated): the compound was classed as inactive.

`CNC(=O)Oc1cccc2ccccc12`: the compound was called inactive. Same read-out and setting: in the case of `CCCCC(O)(Cn1cncn1)c1ccc(Cl)cc1Cl` (configuration not stated) it was “inactive”; in that of `CCOP(=O)(OCC)Oc1nc(Cl)c(Cl)cc1Cl`, “inactive”.

For `CC1(C)C(C=C(Cl)Cl)C1C(=O)OC(C#N)c1cccc(Oc2ccccc2)c1` (configuration not stated), the outcome was inactive.

The values above are taken from PubChem BioAssay (EPA / NIEHS).
